test system: Plasmodium falciparum; assay: GSK_TCMDC: Inhibition of Plasmodium falciparum 3D7 in whole red blood cells, using parasite LDH activity as an index of growth. Test compounds present at 2uM; type: functional

Structure (SMILES) | Inhibition
Fc1cccc(COc2ccc(Nc3ncnc4ccc(C#C[C@H]5CCCN5)cc34)cc2Cl)c1 | 91%
c1cncc(-c2cccc(CNc3nccc(Nc4ccc(OCCN5CCOCC5)cc4)n3)c2)c1 | 93%
O=C(Nc1ccc(Cl)cc1C(=O)Nc1cccc(F)c1)c1ccc([N+](=O)[O-])cc1 | 89%
CN1CCCN(Cc2cccc(-c3cccc(NC(=O)c4cccc(C#N)c4)c3)c2)CC1.O=C(O)C(F)(F)F | 95%
Cn1cncc1C(=O)NC1CCN(c2ccnc(Nc3ccc(F)cc3)n2)C1 (stereo not given) | 97%
Cc1cccc(CN2CCN(c3ncc(C(=O)NC4CC4)cc3Cl)CC2)c1.O=C(O)C(F)(F)F | 84%
O=S(=O)(c1cccc(C(F)(F)F)c1)N1CCC(CO)(Cc2cccc(C(F)(F)F)c2)CC1 | 100%
Cl.N#Cc1ccc(C2CCN(CC[C@H](N)Cc3ccc(Cl)s3)CC2)cc1 | 92%
O=C(Nc1cccnc1)c1cc(C(=O)Nc2cccnc2)cc([N+](=O)[O-])c1 | 100%
Cc1nc2ccc(F)cc2n1C1CCN(C(=O)Cc2ccc(F)c(F)c2)CC1 | 100%
O=CO.Oc1ccccc1CNCc1ccc(-c2cnc(N3CCCC(c4ccccc4)C3)nc2)cc1 (stereo not given) | 99%
CCn1c(Sc2ccc(C#N)c([N+](=O)[O-])c2)nnc1-c1cccc(Cl)c1 | 95%
COc1ccc(-c2ccc3c(-c4ccc(F)cc4)cnc(N)c3c2)cn1 | 99%
CCN1CCN(c2ccc(NC(=O)c3cc4c(C)nn(-c5ccccc5)c4s3)cc2C)CC1 | 100%
CS(=O)(=O)c1ccc2[nH]c(-c3cc(-c4ccc(OCCN5CCOCC5)cc4)cnc3N)nc2c1.O=C(O)C(F)(F)F | 100%
CN(C)c1ccc(-c2nc3cc(N)ccc3[nH]2)cc1 | 100%
CCCCOc1ccc(C(O)C(CN2CCCCC2)c2ccccc2)cc1 (stereo not given) | 90%
CCOc1c(Br)cc(C)cc1CNCCCNc1nc2ccccc2[nH]1.Cl | 93%
O=C(NCC1CCN(CC2CCCCC2)C1)c1cc(-c2cccc(C(F)(F)F)c2)cs1.O=C(O)C(F)(F)F (stereo not given) | 96%
COCC(=O)Nc1nc2ccccc2[nH]1 | 98%

Structure (SMILES) | Inhibition
Cc1ccc(NC(=O)C2CCC2)cc1-c1ccc(C(=O)NCC2CC2)cc1 | 98%
Fc1ccc2[nH]c(-c3cccc(-c4cccc(CNCC5CCCO5)c4)c3)nc2c1.O=C(O)C(F)(F)F (stereo not given) | 99%
Cn1cnc(CCNC(=O)c2cccc(-c3csc(-c4nc5ccccc5[nH]4)c3)c2)c1 | 100%
Cc1cccc2nc(-c3ccc(-c4ccc(NC(=O)Nc5ccc(F)c(F)c5F)cc4)s3)[nH]c12 | 100%
COc1ccc(CNC2Cc3ccccc3C2)cc1-c1ccc(S(=O)(=O)NCCN2CCCC2)cc1.O=C(O)C(F)(F)F | 100%
CN(C)c1ccc(C=CC(=O)NC(=O)c2ccccc2O)cc1 | 92%
CC(C)(C)NCc1cc(Nc2ccnc3cc(Cl)ccc23)ccc1F | 100%
CCOC(=O)c1ccc(NC(=O)N[C@@H](Cc2ccc(O)cc2)C(=O)NC2CCN(Cc3ccc4c(c3)OCO4)CC2)cc1.O=C(O)C(F)(F)F | 86%
Cc1c(NC(=O)COc2ccc(Cl)cc2C(=O)c2cc(F)cc(C(F)(F)F)c2)ccc2ncsc12 | 86%
CNCc1cccc2nc(-c3ccc(Cc4cc(Cl)ccc4OCC(C)C)o3)[nH]c12.Cl | 97%
CN(C)CCCNCCS(=O)(=O)c1cccc(Nc2ccc(-c3cccc(N(C)C)c3)cn2)c1 | 98%
O=C(O)C(F)(F)F.c1cc(CNCCc2ccncc2)cc(-c2ccc(-c3nc4ccccc4[nH]3)cc2)c1 | 99%
CCOC(=O)c1c[nH]c2c(ccc3ccccc32)c1=O | 96%
Nc1c(Cl)cc(C(O)CNCCCCCOCCc2ccc3occc3c2)cc1Cl (stereo not given) | 99%
Cc1ccc(Nc2ccnc(Nc3ccc(F)c(Cl)c3)n2)cc1O.Cl | 100%
CC(C)(C)c1cc2cc(Nc3ccnc4cc(-c5nccs5)ccc34)ccc2[nH]1.Cl | 100%
COc1ccc(-c2nonc2NC(=O)c2ccc(C(C)(C)C)cc2)cc1OC | 99%
CN1CCN(c2ccnc3ccc(NC(=O)Nc4ccc(Br)cc4)cc23)CC1 | 100%
CC(=O)N1CCC(C(=O)Nc2ccc(-c3cccc(-c4nc5cccc(C)c5[nH]4)c3)cc2)CC1 | 84%
CC(C)CN1CCCN(Cc2cccc(NC(=O)c3ccc(-c4ccccc4)cc3)c2)CC1.O=C(O)C(F)(F)F | 99%
